PubChem BioAssay (NCI)
The panel holds about 79,000 compounds, 15% with a hit somewhere; the sample as a whole holds those more often. Values without a mark were called inactive. The source made the active and inactive calls. Cut-off read from the data, not from the text of the source: active = growth inhibition above about 70%; inactive = the rest.

Legend:
[1] = NCI Yeast Anticancer Drug Screen. Data for the rad50 strain (AID 155);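 note: 0% = growth of vehicle-only cultures of the same strain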; details: S. cerevisiae rad50 strain growth inhibition, hits give high values
Method in brief: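 Relative growth inhibition (compound vs vehicle) was measured in yeast with a defined repair-gene alteration.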

[2] = NCI Yeast Anticancer Drug Screen. Data for the mec2-1 strain (AID 157); details: S. cerevisiae mec2-1 strain, hits give high values
Method in brief: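 mec2-1 yeast strain, carrying an alteration in DNA damage repair or cell cycle control, was exposed to compounds; growth inhibition was measured relative to vehicle-treated controls.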

[3] = NCI Yeast Anticancer Drug Screen. Data for the sgs1 mgt1 strain (AID 161);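 note: 0% = growth of cultures given vehicle only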; details: S. cerevisiae sgs1 mgt1 strain, hits give high values
Method in brief: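 This yeast growth screen uses a strain with defined DNA-repair lesions; compound-treated growth is compared with vehicle-treated growth.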

[4] = NCI Yeast Anticancer Drug Screen. Data for the cln2 rad14 strain (AID 165);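 note: 0% = growth equal to vehicle treated cultures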; details: S. cerevisiae cln2 rad14 strain, hits give high values
Method in brief: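 Yeast carrying cln2 and rad14 alterations (cell cycle control and DNA damage repair) were exposed to compounds. Growth inhibition was measured against vehicle-treated controls.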

[5] = NCI Yeast Anticancer Drug Screen. Data for the bub3 strain (AID 167); details: S. cerevisiae bub3 mutant strain, hits give high values
Method in brief: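 Screening used yeast with an engineered genetic alteration affecting cell cycle control. Compound-exposed cultures were compared with vehicle cultures, and reduced growth was taken as inhibition.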

[6] = NCI Yeast Anticancer Drug Screen. Data for the mlh1 rad18 strain (AID 175); details: S. cerevisiae mlh1 rad18 strain growth inhibition, hits give high values
Method in brief: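 Growth inhibition of the yeast strain was measured after compound exposure and expressed relative to vehicle-treated controls. The strain carries defined defects in DNA damage repair.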

[7] = at 5.0 µM (retest, dose inferred, filed as 0.5)
[8] = at 50.0 µM (retest, dose inferred, filed as 5.0)

Compound	growth inhibition [1, 7]	growth inhibition [1, 8]	growth inhibition ([1]; at 50.0 µM)	growth inhibition [2, 7]	growth inhibition [2, 8]	growth inhibition ([2]; at 50.0 µM)	growth inhibition [3, 7]	growth inhibition [3, 8]	growth inhibition ([3]; at 50.0 µM)	growth inhibition [4, 7]	growth inhibition [4, 8]	growth inhibition ([4]; at 50.0 µM)	growth inhibition [5, 7]	growth inhibition [5, 8]	growth inhibition ([5]; at 50.0 µM)	growth inhibition [6, 7]	growth inhibition [6, 8]	growth inhibition ([6]; at 50.0 µM)
Cc1nc(Nc2ccc(Cl)cc2)sc1C(=O)NNC(=O)C(=O)NN	3%	3%	80.5% (active)	-19%	-8%	59.5%	-13%	9%	61.8%	-31%	-10%	64.5%	-26%	-5%	41.1%	-45%	-32%	69.5%
CC(=O)Oc1ccc(-c2ccc(Br)cc2)cc1	-1%	92% (active)	89.2% (active)	-3%	91% (active)	97.9% (active)	-2%	89% (active)	96.4% (active)	-11%	93% (active)	97.8% (active)	20%	94% (active)	97.6% (active)	-7%	94% (active)	98% (active)
CC12CCC3c4cc(O)ccc4CCC3C1CCC2O (centres undefined)	4%	54%	50.2%	-4%	51%	26.5%	1%	81% (active)	58.2%	-6%	41%	24.8%	-1%	54%	55.4%	4%	67%	37%
CCc1cccc(CC)c1NC(=O)C(C#N)C1=C(Cl)C(=O)c2ccccc2C1=O (centres undefined)	63%	97% (active)	89.8% (active)	92% (active)	98% (active)	93.5% (active)	73% (active)	99% (active)	90% (active)	36%	99% (active)	91.3% (active)	67%	99% (active)	92.1% (active)	75% (active)	96% (active)	90.5% (active)
COc1c(O)cc2c(c1O)C(=O)C1=C(CCCC1)C2=O	-4%	63%	47.1%	2%	49%	22.2%	4%	88% (active)	62.1%	-5%	22%	38.9%	11%	80% (active)	65%	2%	70% (active)	21.3%
O=C1C(Sc2ccc3ccccc3c2)=C(Sc2ccc3ccccc3c2)C(=O)c2ccccc21	34%	90% (active)	94.2% (active)	21%	94% (active)	99% (active)	36%	93% (active)	98.9% (active)	7%	89% (active)	98.3% (active)	71% (active)	90% (active)	98.9% (active)	16%	89% (active)	96.8% (active)
NC(=S)C(=S)N/C=C/c1nc2ccccc2[nH]c1=O	-19%	98% (active)	89.8% (active)	-25%	99% (active)	92.7% (active)	-13%	97% (active)	91.7% (active)	-11%	98% (active)	89.3% (active)	-7%	99% (active)	90.7% (active)	-6%	98% (active)	89.4% (active)
CCCCCCCCCCCCCC[N+]1(CC)CCCCC1	77% (active)	99% (active)	90.2% (active)	99% (active)	99% (active)	91.3% (active)	99% (active)	100% (active)	92.2% (active)	84% (active)	99% (active)	89.8% (active)	99% (active)	99% (active)	90.8% (active)	67%	99% (active)	89.5% (active)
COc1ccc(OC)c(/C=C/NC=O)c1	-10%	10%	-11.4%	-11%	-7%	13.2%	-12%	-2%	-6.4%	-15%	5%	49.2%	-1%	-2%	-4.35%	5%	-24%	-0.95%
Oc1cc(CNCc2ccccc2)c(O)c(CNCc2ccccc2)c1	10%	10%	-4%	17%	24%	31.9%	5%	11%	5.25%	3%	-13%	38.2%	-1%	-4%	1.95%	8%	15%	17%
O=C1C=CC(=O)N1c1ccc(-c2ccc(N3C(=O)C=CC3=O)cc2)cc1	41%	68%	48.3%	56%	87% (active)	35.6%	60%	82% (active)	60.6%	18%	57%	27.1%	33%	80% (active)	46%	58%	79% (active)	57.5%
Cc1ccc(C2(O)CCN(Cc3ccccc3)CC2)cc1	30%	85% (active)	56.5%	39%	99% (active)	8.3%	47%	72% (active)	70% (active)	75% (active)	89% (active)	61.8%	64%	81% (active)	41%	37%	98% (active)	47%
O=C1c2ccccc2C(=O)c2ncccc21	14%	91% (active)	96.3% (active)	8%	86% (active)	94.4% (active)	8%	89% (active)	93.3% (active)	-2%	85% (active)	86.5% (active)	11%	87% (active)	91% (active)	37%	95% (active)	97.8% (active)
COc1ccc(-c2csc(C)n2)cc1OC	5%	1%	21.4%	2%	4%	3.35%	1%	7%	16.1%	3%	-3%	30.3%	0%	9%	0.25%	2%	11%	8.5%
O=C(/C=C/c1ccccc1)c1cc2c(cc1O)OCO2	-6%	17%	29.6%	-5%	3%	-3.2%	-16%	9%	22.9%	2%	31%	13.8%	3%	37%	18.8%	-16%	-1%	31.5%
CCOC(=O)c1c(N2CCCC2)nsc1Nc1ccc(F)cc1	-3%	90% (active)	91.8% (active)	-1%	93% (active)	87.2% (active)	13%	90% (active)	92% (active)	2%	75% (active)	45%	1%	92% (active)	94.8% (active)	-2%	88% (active)	93.5% (active)
NC(=O)Nc1cc(=O)[nH]c(=S)[nH]1	-2%	-2%	6.9%	4%	-1%	8.65%	0%	0%	-9.9%	-1%	-5%	5.05%	-1%	-4%	42.4%	-3%	-2%	-23.1%
Cc1ccc(C)c(N(c2ccccc2[N+](=O)[O-])S(C)(=O)=O)c1	5%	20%	99.5% (active)	19%	36%	99.5% (active)	5%	22%	99.6% (active)	5%	21%	99.3% (active)	-2%	16%	99.4% (active)	-5%	10%	99.2% (active)
